From PubChem BioAssay
The list is not random: actives were taken first. Their share in the collection is about 9.5%.
NS1 inh: qHTS Assay for Inhibitors of Influenza NS1 Protein Function; Potency, µM (highest dose often 46.1 µM); 0.4% of 270,000 active; AID 2326, 2010; further: actives are rising curves; nearly all actives have a fitted effect of over 50% in size
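Read-out: OD600 growth recovery of NS1-expressing budding yeast. Cells grown overnight at 30C in -URA glucose medium, washed, resuspended and diluted 1:100 in 2% galactose assay medium, pH 6.0. Same strain lacking NS1 served as positive control.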
Pf growth 96h: Primary qHTS for delayed death inhibitors of the malarial parasite plastid, 96 hour incubation; 6.9% of 320,000 active; P. falciparum luciferase reporter growth, 96 h; Potency, µM (titrated, usually from 28.7 µM), most hits filed as inhibitors; active means well fitted inhibition curve with a large enough effect; inconclusive means small, poorly fitted or top-dose-only effect, or another doubt; inactive means no such curve, though single readings can be large or run the other way
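Plates of compound plus infected erythrocytes (2% hematocrit, 0.05% parasitemia final) incubate 96 hours, 37 C, 5% CO2. Detection reagent added; reduced luminescence from the parasites' luciferase reporter flags inhibition.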
Pf growth 48h: Primary qHTS for delayed death inhibitors of the malarial parasite plastid, 48 hour incubation | P. falciparum luciferase growth in erythrocytes, 48 h | 5.9% of 310,000 active | Potency, µM (top dose mostly 28.7 µM), actives largely listed as inhibitors; active means well fitted inhibition curve with a large enough effect; inconclusive means small, poorly fitted or top-dose-only effect, or another doubt; inactive means no such curve, though single readings can be large or run the other way
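Parasite viability was followed by luminescence of a genomically integrated firefly luciferase. Cultures held 0.1% parasitemia at 2% hematocrit (final), incubated under 5% CO2 at 37 C.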
SARS PLpro yeast: qHTS of Yeast-based Assay for SARS-CoV PLP. AID 485353, 2010. Potency, µM (highest dose often 32.9 µM), hits mostly activators. S. cerevisiae expressing SARS-CoV PLpro, growth rescue. 0.19% of 330,000 active; further: nearly all actives have a fitted effect of over 55% in size
RE007 growth inh: qHTS Assay for Inhibitors of the HIV-1 protein Vpr; AID 651644, 2012; Potency, µM (series often up to 92.2 µM), actives largely listed as inhibitors; S. pombe RE007 Vpr strain, BacTiter-Glo ATP luminescence, 24 h; 0.21% of 360,000 active; active means well fitted falling curve with a large enough effect; inconclusive means small, poorly fitted or top-dose-only effect; inactive means no such curve, though single readings can be large or run the other way; further: nearly all actives have a fitted effect of over 50% in size
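Fission yeast strain RE007, carrying one chromosomally integrated HIV-1 vpr copy, was seeded at OD 0.01 in PMG+AL medium with 23 nL pinned compound. After 24 h at 30 °C and 99% humidity, viability was read by BacTiter-Glo luminescence.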
A number is an active result; i = inactive; ? = inconclusive; nt = no result shown; ! = not active in a repeat; [ ] = remark or other dose. Unless noted, the call rests on the fitted dose curve.

SMILES | NS1 inh | Pf growth 96h | Pf growth 48h | SARS PLpro yeast | RE007 growth inh
O=C(C1CCN(S(=O)(=O)N2CCC3(CC2)OCCO3)CC1)N1CCN(Cc2ccccc2)CC1 | i | ? | i | i | i
CC1(CC(=O)O)O[C@H]2CCCCC[C@H]2O1 (some centres not stated) (tested in a mixture with another compound) | i | nt | nt | nt | nt
CCCN(CCC)C(=O)c1cc2c(=O)n3cccc(C)c3nc2s1 | i | i | i[0.00184 µM] | i | i
Cc1ccc(OCCOCCN2CCCCC2)c([N+](=O)[O-])c1 | i | i | ? | i | i
CN(C)S(=O)(=O)N1CCCC(C(=O)c2ccc(-c3ccccc3)cc2)C1 (configuration not stated) | i | ? | i | i | i
Cc1ccc(N2C(=O)C3C(C2=O)N2C(c4cccs4)C4C(=O)N(c5ccc(C)cc5)C(=O)C4N2C3c2cccs2)cc1 (configuration not stated) | 2.5µM | 1.9µM | ? | i | i
O=S(=O)([N-]c1nc2ccccc2nc1-n1cc[n+](Cc2ccccc2)c1)c1ccccc1 | i | i | i | i | i
COc1ccc(OC)c(C(=O)CSc2nnc(-c3cccs3)n2C)c1 | i | nt | ? | i | i
Fc1ccc(NC(=S)NNc2ncc(C(F)(F)F)cc2Cl)c(F)c1 | i | 10.4µM | 9.28µM | i | i
IC(I)I | nt | i | i | nt | nt
O=C(OCC#CCSc1nnc(-c2ccncc2)o1)c1cccs1 | i | 11.7µM | i | i | i
O=C(C[n+]1ccccc1)N/N=C/c1ccccc1[N+](=O)[O-] | i | i | i | i | i
C=C1c2cccc(O)c2C(O)=C2C(=O)[C@@]3(O)C(O)=C(C(N)=O)C(=O)[C@@H](N(C)C)[C@@H]3[C@@H](O)[C@H]12 | nt | 1.28µM | 3.22µM | nt | nt
CC(OC(=O)CNC(=O)COc1ccccc1)C(=O)N(C)Cc1ccccc1 (configuration not stated) | nt | i | i | i | i
CCCC/C=C/C(NC(=O)CCc1ccccc1)c1ccccc1 (configuration not stated) | i | 8.28µM | ? | i | i
COc1ccc(OC)c(NC(=O)CSc2nnc(Cc3cccn3C)n2CCc2ccccc2)c1 | i | 12µM | 5.2µM | i | i
Cc1cc(N)c2cc(NC(=O)/C=C/c3ccccc3Cl)ccc2n1 | i | 0.59µM | 0.47µM | i | i
COCc1ccc(C(=O)N(C)C2CCCN(Cc3ccccc3F)C2)o1 (configuration not stated) | i | 2.9µM | ? | i | i
CN(C)S(=O)(=O)N1CCCC(C(=O)c2ccc(C(F)(F)F)cc2)C1 (configuration not stated) | i | 0.83µM | i | i | i
CC1(C(=O)NCc2cccc3ccccc23)CCN1C(=O)C1(c2ccccc2)CCCC1 (configuration not stated) | nt | nt | nt | nt | i[18.4 µM]
Cn1c(=O)c2c(ncn2CCO)n(C)c1=O | i | 4.3µM | i | i | i
Cc1cc2cc(CNC(=O)COc3ccccc3)ccc2n1C | ? | i | i | i | i
Cc1c(Nc2ccc3nonc3c2[N+](=O)[O-])c(=O)n(-c2ccccc2)n1C | nt | 0.66µM | i | i | i
Cn1c(=O)c2c(nc(CN3CCC(C(N)=O)CC3)n2Cc2ccccc2Cl)n(C)c1=O | i | ? | i | i | i
Nc1nonc1-n1nnc(C(=O)N/N=C/c2cccc(F)c2)c1-c1ccccc1 | i | ? | 5.22µM | i | i
SMILES | NS1 inh | Pf growth 96h | Pf growth 48h | SARS PLpro yeast | RE007 growth inh
CCn1cc(S(=O)(=O)CC(=O)N2CCc3ccccc32)c2ccccc21 | i | i | i | i | i
CC(C)CC(=O)NC(=S)Nc1ccc(N2CCCC2)c(Cl)c1 | i | ? | 3.29µM | i | i
Cc1sc2nc(CN3CCOCC3)nc(NS(=O)(=O)c3cc(Cl)ccc3Cl)c2c1C | nt | ? | ? | i | i
c1cnc2ccc3c(c2c1)COCO3 | nt | nt | nt | nt | i
O=C(Cc1nc2ccccc2[nH]1)c1ccc(Br)cc1 | nt | 1.7µM | ? | i | ?
O=C(NCCCc1ccccc1)c1ccc(CS(=O)Cc2ccc(Cl)cc2)o1 (configuration not stated) | i | ? | i | i | i
Cc1cccc(-c2cc(C(=O)Nc3sc(C)c(C)c3C(N)=O)c3ccccc3n2)c1 | i | ? | i | i | i
CCOc1ccc(CCNC(=O)CCc2c(C)nc3ncnn3c2C)cc1OCC | i | 5.9µM | ? | i | i
CCOC(=O)c1c(-c2ccc(-c3ccccc3)cc2)csc1NC(=O)CCN1CCOCC1 | i | 4.7µM | ? | i | i
CCn1c(=O)n(CC)c2cc(N3CCCC3)c(NC(=O)c3ccccc3OC)cc21 | i | i | ? | i | i
O=C1CC(CC(=O)N/N=C/c2ccccc2[N+](=O)[O-])=NN1 | 6.3µM | ? | i | i | i
CCN(CC)c1ccc(/C=N/NC(=O)c2nnn(-c3nonc3N)c2-c2ccc(C)cc2)cc1 | i | 5.86µM | ? | i | i
COC(=O)CCC(=O)OC1(C)C(=O)C=C2C=C(C3CC3)N(Cc3ccco3)C=C2C1=O (configuration not stated) | i | ? | 11.7µM | i | i
O=c1[nH]c(CN2CCN(c3ccc(O)cc3)CC2)nc2scc(-c3ccc(Cl)cc3)c12 | ? | ? | 3.7µM | i | i
Cc1ccc(S(=O)(=O)N2CCN(C(=O)CN3C(=O)c4ccc([N+](=O)[O-])cc4C3=O)CC2)c(C)c1 | nt | i | i | i | i
CCOC(=O)c1c(-c2cccs2)csc1NC(=O)C(C)(C)C | i | nt | 13µM | i | i
CC(C)NC(=O)CCN1C(=O)c2ccccc2Sc2ncccc21 | i | 6.57µM | i | i | i
Nc1ccc(-c2ccccc2)cc1 | nt | nt | nt | nt | i
NS(=O)(=O)c1ccc(CNC(=O)CCSCCC(=O)NCc2ccc(S(N)(=O)=O)cc2)cc1 | i | i | i | i | i
CC(=O)O[C@@]12CO[C@@H]1C[C@H](O)[C@@]1(C)C(=O)[C@H](O)C3=C(C)[C@@H](OC(=O)C(O)[C@@H](NC(=O)OC(C)(C)C)c4ccccc4)C[C@@](O)([C@@H](OC(=O)c4ccccc4)[C@H]21)C3(C)C (some centres not stated) | nt | 0.0135µM | 0.0135µM | nt | nt
Cn1cc(/C=C/C(=O)N2CCCC(C(=O)c3cccc(C(F)(F)F)c3)C2)cn1 (configuration not stated) | i | 4.15µM | i | i | i
CCCc1nc(N2CCN(S(=O)(=O)c3ccc(Cl)cc3)CC2)c2c(C)c(C)sc2n1 | i | ? | ? | i | i
Cc1ccc(C[n+]2c(-c3ccc(C)cc3)cc(-c3ccc(C)cc3)cc2-c2ccc(C)cc2)cc1 | nt | ? | 0.329µM | i | i
O=C(Cc1ccccc1)NCC(=O)OCC(=O)c1ccc(Cl)c([N+](=O)[O-])c1 | i | ? | i | i | i
Nc1nc(NCCCN2CCOCC2)nc(Nc2ccc(F)cc2)c1[N+](=O)[O-] | i | ? | 13µM | i | i
SMILES | NS1 inh | Pf growth 96h | Pf growth 48h | SARS PLpro yeast | RE007 growth inh
O=S(=O)([N-]c1nc2ccccc2nc1-[n+]1ccc(CCCc2ccccc2)cc1)c1cccs1 | i | 5.22µM | 7.38µM | i | i
O=C(NCC1CCCN1S(=O)(=O)c1cccs1)c1c(F)cccc1F (configuration not stated) | nt | ? | ? | i | i
Cc1ccc2nc3sc(C(=O)Nc4ccc(F)cc4)cc3cc2c1 | nt | ? | ? | i | nt
C=CCn1c(-c2cccc3ccccc23)n[nH]c1=S | i | ? | nt | ? | i[3.69 µM]
Cc1nc2cc(-c3ccc(F)cc3)[nH]n2c(=O)c1C | i | ? | i | i | i
COc1cc(C(=O)OCC(=O)N2CCOCC2)c([N+](=O)[O-])cc1OC | i | i | i | i | i
